MITF TRPM1 inh – reduces MITF-dependent TRPM1 promoter luciferase signal; SK-MEL-5 TRPM1 promoter luciferase, 24 h; inhibition, % at 12.5 µM; actives 0.83% (n = 330,000); AID 488899;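 active = mean inhibition across replicates of 60% or more, whatever share of single replicates reaches that level; inconclusive = some that reach 60%, reason not given; inactive = mean inhibition across replicates below 60%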
LMP1 NFkB inh – reduces LMP1-driven NF-kappaB luciferase signal; LMP1-induced NF-kappaB luciferase reporter cells, luminescence; inhibition, % at 12.5 µM; actives 0.69% (n = 350,000); AID 504558; in the data active = inhibition above about 41%; inconclusive = no clear call, values can overlap the other calls;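 note: 0% = neutral control wells and 100% = reference inhibitor control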
Shn3 3UTR inh – Schnurri-3 reporter inhibition in Clone20 osteoblasts; Clone20 osteoblast Shn3 3'UTR firefly luciferase, 24 h; inhibition, % at 12.5 µM; actives 0.52% (n = 360,000);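 active = mean inhibition of at least 75% with every replicate also reaching 75%; inconclusive = mean inhibition at least 75% but some replicate below; inactive = mean inhibition below 75%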;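 note: 0% = median of neutral control wells and 100% = pilot-screen positive control compound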
TROY signal inh – inhibitors of TROY-dependent NF-kB signaling; AID 1347056; actives 0.98% (n = 360,000); inhibition, % at 10 µM; Q293 LMP1-TROYcd NF-kB luciferase reporter, 4 h;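 active = compounds whose plate-normalised and pattern-corrected inhibition of the luciferase reporter signal at the single screening dose is 50% or more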
TWEAK Fn14 block – blocks TWEAK-Fn14 interaction in a reporter cell assay. TWEAK-stimulated Fn14 reporter cells, luciferase luminescence, 8 h. inhibition, % at 10 µM. actives 2% (n = 360,000); in the data active = inhibition above about 50%
Peg3 promoter – reduces Peg3 promoter-driven luciferase expression in HeLa | actives 1.7% (n = 360,000) | inhibition, % at 20 µM | HeLa PEG-Prom luciferase reporter, luminescence, overnight;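 active = inhibition of at least 50% at 20 µM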
* = called active by the depositor; ? = inconclusive; . = no result shown. Rows were chosen to be rich in hits. Some 4.1% of all compounds tested hit in one or more screens of this group.

SMILES	MITF TRPM1 inh	LMP1 NFkB inh	Shn3 3UTR inh	TROY signal inh	TWEAK Fn14 block	Peg3 promoter
COc1ccc(CCNC(=O)C2CC(=O)N(c3ccc(C(C)(C)C)cc3)C2)cc1OC (centres undefined)	5	-5	-22	-1	-2	12
NC1=C(Cl)C(=O)c2ccc(S(N)(=O)=O)cc2C1=O	96*	88*	98*	86*	108*	110*
CN(C)CCCn1cnc2c(c1=N)C(c1ccccc1)c1ccc3ccccc3c1O2 (centres undefined)	99*	-76	3	-29	-85	109*
CCC/C(C)=N/NC(=O)c1ccccc1O	6	-2	-19	-27	-3	11
CCOc1ncccc1C(=O)Nc1cc2c(cc1Br)OCCO2	-28	-12	-17	-36	-33	-79
CCCCOc1ccc(C(O)C(CN2CCCCC2)c2ccccc2)cc1 (centres undefined)	-6	4	36	-8	-24	-12
O=C(CN1C(=O)c2ccccc2S1(=O)=O)c1ccccc1Cl	78*	67*	63	85*	102*	41
COc1cc(F)ccc1-c1csc(C(NC(C)=O)c2ccc(F)c(F)c2)n1 (centres undefined)	.	.	-7	-8	-27	-5
N#Cc1c(N)nc2c3c(sc(=N)c2c1N)NC(=O)CC3c1ccccc1 (centres undefined)	6	9	-7	-13	-22	23
CN1CCCC(CC2c3ccccc3Sc3ccccc32)C1 (centres undefined)	-8	-7	0	-1	3	60*
Cc1c(C(=O)O)oc2c1/C(=N\O)CC(C)(C)C2	-12	-6	-33	-15	-6	0
CC(C)(C)c1ccc(NC(=O)c2ccccc2)c([N+](=O)[O-])c1	-60	-75	-54	58*	30	-287
O=C(CSc1nccc(=O)[nH]1)Nc1ccc2ccccc2c1	1	-6	-15	35	28	-4
Cc1ccc(C(=O)N/C(=C\c2ccccc2)C(=O)NCC2CCCO2)cc1 (centres undefined)	-2	2	-8	1	13	4
COc1ccccc1NC(=O)CSc1ccc(-c2cccs2)nn1	0	4	4	26	53*	-19
Cc1ccc(C)c(N2CCN(C(=O)Cn3ncc4c([nH]c5ccc(C)cc54)c3=O)CC2)c1	-8	-2	-10	8	-40	15
COc1ccc2c(c1)-c1c(ssc1=S)C(C)(C)N2	1	45*	18	50*	92*	4
COc1ccc(Br)c(Cn2c(C)c(C(=O)NCc3ccccc3C(F)(F)F)sc2=O)c1	.	.	4	69*	13	14
COc1ccc(NC(=O)c2cccc(S(=O)(=O)Nc3ccc(Br)cc3)c2)cn1	7	6	50	45	64*	13
COc1ccc2c(c1)[nH]c(=O)c1sc3ccccc3c12	16	-34	8	0	-50	12
COc1ccc(S(=O)(=O)N(Cc2ccccc2)c2ccccc2C(=O)N2CCOCC2)cc1	7	-17	-7	5	94*	10
c1ccc(-c2cc3c(nn2)CCc2nonc2-3)cc1	-5	-11	-12	-14	0	-33
CCN(CC)CCCNc1nc2cc(OC)c(OC)cc2c2nc(-c3cccnc3)nn12	-23	-21	5	-47	-88	-12
CCn1ccnc1CN1CCN(CCC(C)C)C(CCO)C1 (centres undefined)	-7	4	10	10	2	3
CC(C)N=C(NS(=O)(=O)c1ccccc1)C(Cl)(Cl)Cl	79*	-2	45	77*	101*	38
SMILES	MITF TRPM1 inh	LMP1 NFkB inh	Shn3 3UTR inh	TROY signal inh	TWEAK Fn14 block	Peg3 promoter
Cc1ccc(-n2c3nc(=O)[nH]c(=O)c-3cc3cc([N+](=O)[O-])ccc32)cc1C	43	3	-11	-1	-22	74*
CC(C)Cc1ccc(C(C)CC2=CCC(CN(C)C)C2=O)cc1 (centres undefined)	42	-10	2	1	15	101*
CC1(C(=O)NCc2ccccc2Br)CCN1C(=O)Cc1ccc(-c2ccccc2)cc1 (centres undefined)	.	.	22	17	10	24
COc1ccc(CN(C)C(=O)c2cc(-c3ccccc3)nc3ccc(C)cc23)c(OC)c1	.	8	40	11	53*	98*
CC(C)COc1ccc(-c2nnc(-c3ccco3)o2)cc1	-33	19	-3	-12	57*	-74
Cc1cccc(CN2CCc3c([nH]c4ccccc34)C2)c1	18	13	-2	21	6	17
Cc1cccc(CSc2cccc3cccnc23)c1	21	-14	96*	-78	103*	28
COC(=O)c1cc([N+](=O)[O-])c(-n2cncn2)c([N+](=O)[O-])c1	34	0	-18	-2	3	94*
COc1ccc(Br)c(Cn2c(C)c(C(=O)NCc3ccc4c(c3)OCCO4)sc2=O)c1	.	.	9	31	-3	7
COc1ccc2cc3cc(C(=O)N4CCN(Cc5ccc6c(c5)OCO6)CC4)oc3nc2c1	-3	2	-6	54*	40	-9
COc1ccc2c(c1)c(C(C)=O)c(C)n2CCc1ccc(OC)c(OC)c1	4	7	-9	-19	-26	16
O=C(c1nn2c(C(F)(F)F)cc(-c3cccs3)nc2c1Cl)N1CCCc2ccccc21	-1	-10	58	25	54*	31
CCCNC(=O)NC(=O)COC(=O)c1ccc(S(=O)(=O)N(C)c2ccccc2OC)cc1	1	6	10	11	3	12
Cc1cccc2cccnc12	0	-5	3	-4	10	5
O=C(c1ccco1)N1CCN(c2nc(C(F)(F)F)nc3c2nnn3Cc2ccccc2)CC1	25	-9	53	53*	55*	17
COCC(=O)Nc1cc(Cl)ccc1C	13	-6	1	-3	-1	9
CCN(CC)c1ccc(/C=N/NC(=O)c2cccc(S(=O)(=O)Nc3ccccc3OC)c2)cc1	-20	-12	4	10	-2	6
Cc1ccc2c(c1)sc(=NC(=O)c1cccs1)n2C	35	33	4	59*	89*	-25
Cn1cc([N+](=O)[O-])c(C(=O)Nc2cc(Oc3ccccc3)cc([N+](=O)[O-])c2)n1	82*	-15	96*	12	43	104*
Cc1ccc(C(=O)NCCc2ccccc2)cc1	38	57*	21	67*	97*	45
COc1ccccc1N1CCN(C(=O)CCNC(=O)c2ccco2)CC1	-33	-1	-90	-26	-11	-42
